TEAD-YAP block = TEAD-YAP interaction inhibition. inhibition, % at 9.12 µM. AID 1259422. 1.4% of 640,000 active. HEK-TIYL cells, TEAD-Gal4/YAP UAS-luciferase luminescence; in the data active = inhibition above about 32%;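 note: 0% = median of test compound wells and 100% = reference inhibitor wells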
GPR151 activ = human GPR151 activation. PathHunter beta-arrestin GPR151 cells, luminescence. 1% of 650,000 active. Q8TDV0. activation, % at 11.2 µM; in the data active = activation above about 4.9%;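 note: 0% = median of compound wells and 100% = cells with positive control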
Target sequence (Q8TDV0 whole entry, looked up): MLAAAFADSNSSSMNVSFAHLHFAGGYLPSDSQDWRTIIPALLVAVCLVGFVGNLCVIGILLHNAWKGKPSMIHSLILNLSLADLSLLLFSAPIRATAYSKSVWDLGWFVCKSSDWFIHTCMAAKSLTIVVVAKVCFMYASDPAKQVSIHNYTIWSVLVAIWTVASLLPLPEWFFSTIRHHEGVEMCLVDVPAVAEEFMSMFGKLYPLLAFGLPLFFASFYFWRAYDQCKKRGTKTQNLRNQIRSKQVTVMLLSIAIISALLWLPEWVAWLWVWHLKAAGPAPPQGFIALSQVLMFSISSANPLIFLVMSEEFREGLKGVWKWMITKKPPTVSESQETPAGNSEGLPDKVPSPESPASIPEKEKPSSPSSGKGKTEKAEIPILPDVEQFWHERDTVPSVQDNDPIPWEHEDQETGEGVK
MITF primary = inhibitors of human MITF; inhibition, % at 2.6 µM; O75030; 0.91% of 650,000 active; AlphaScreen MITF homodimerization, bead proximity signal; in the data active = inhibition above about 50%;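 note: 0% = vehicle wells with protein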
FBW7 activator = activators of human E3 ligase FBW7 | Q969H0 | normalized activity (activation), % at 26.1 µM | 0.13% of 650,000 active | AlphaScreen FBW7–phospho-cyclin E peptide binding, activator screen; in the data active = normalized activity above about 1.9%;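 note: purified mutant Fbw7 with reduced substrate affinity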
GPR151 conf act = human GPR151 activation, confirmation screen | AID 1508609 | 6,700 tested, under 10 active | shares compounds with GPR151 activ | GPR151 PathHunter beta-arrestin cells, luminescence, 90 min; % of EA-reagent control over plate median | activation, % at 11.2 µM;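 active = mean percent activation across replicates above the confirmation screen cutoff of 4.91%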
GPR119 counter = counter-screen for GPR151 activators: effect on human GPR119; activation, % at 11.2 µM; AID 1508611; shares compounds with GPR151 activ; 0.3% of 6,700 active; GPR119 PathHunter beta-arrestin cells, luminescence, 90 min; 0 = compound-well median, 100 = enzyme-acceptor control;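 active = mean percent activation in the counterscreen above 29.09%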;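 note: counterscreen on off-target GPR119 to flag nonselective hits from the GPR151 activator screen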
An asterisk follows results filed as active; . = not tested or not shown. This is a sample that favours compounds with a hit; in the whole collection about 3.4% have one here.

SMILES	TEAD-YAP block	GPR151 activ	MITF primary	FBW7 activator	GPR151 conf act	GPR119 counter
CCOC(=O)c1c(C)oc2ccc(N(C(=O)c3ccc(C)cc3)S(=O)(=O)c3ccc(C)cc3)cc12	-7	5.0*	5	0	1	-3
CCCCC(C(=O)Nc1cccc(C)c1)N1C(=O)c2cc(Cl)c(Cl)cc2C1=O (stereo unspecified)	-2	8.3*	22	0	1	12
O=C(CCn1c(=O)oc2cc(Br)ccc21)n1c(=O)oc2cc(Br)ccc21	7	0	12	0	.	.
O=C(Cc1ccc(F)cc1)Nc1cc(Nc2ccccc2-c2nn[nH]n2)c(C(F)(F)F)cn1	-3	-1	2	0	.	.
CN(Cc1ccn[nH]1)C(=O)c1ccc(OC2CCN(C(=O)C3CC3)CC2)cc1	-7	0	13	0	.	.
COc1ccc(-c2cnnc(N3CCCC(CN4CCOCC4)C3)n2)cc1 (stereo unspecified)	8	-1	8	1	.	.
COc1cccc(/C=N/NC(=O)c2ccc(O)cc2)c1O	21	-1	-27	0	.	.
COc1cc2nc(-c3ccc(C(=O)N4CCN(C)CC4)cc3)nc(Nc3ccc(Oc4ccccc4)cc3)c2cc1OC	16	0	8	0	.	.
CC(C)OC(=O)COc1ccc(C(=O)NCc2ccccc2)cc1	7	5.3*	-4	1	0	-9
COc1ccc(Cl)cc1NC(=O)c1cc(-c2ccc3c(c2)OCO3)on1	4	0	-2	0	.	.
COC(=O)COc1ccc(S(=O)(=O)Nc2ccc(S(N)(=O)=O)cc2)cc1C	-6	5.9*	3	0	1	-1
COc1ccc(NC(=O)COc2ccccc2C)cc1OC	-14	1	-10	1	.	.
CCN(CC)C(=O)C1CCCN(c2nc(NCCc3ccc(OC)cc3)c3ncn(C4CCCCC4)c3n2)C1 (stereo unspecified)	-6	10*	12	0	0	-2
Cc1occc1C(=O)N1CCCC(CNC(=O)c2ccc(F)cc2)C1 (stereo unspecified)	-8	-1	3	0	.	.
CCC(=O)N1CCN=C1SCc1cccc(C)c1	2	7.1*	1	0	1	9
CCN(CC)C(=O)C1CCCN(c2ccc([N+](=O)[O-])cc2S(=O)(=O)N2CCCC2)C1 (stereo unspecified)	-17	7.0*	-3	0	0	14
COc1ccc(C(=O)NCCc2nnc3n2CCN(Cc2cccnc2)CC3)cc1	11	0	-9	0	.	.
Nc1nc(NC(=O)C(Cl)(Cl)Cl)nn1-c1ccccc1	-5	7.0*	25	-1	0	-14
O=C(NCCCN1CCN(c2ccc(Cl)cc2)CC1)Nc1ccc(F)cc1	-9	0	-7	0	.	.
COc1cccc(/C=N/NC(=O)c2cccc(Cn3cccn3)c2)c1O	-3	-1	11	0	.	.
Cn1c(=O)c(=O)n(C)c2cc(S(=O)(=O)N3CCc4ccccc43)ccc21	-3	0	14	0	.	.
CCCc1ccc(S(=O)(=O)Nc2ccc3c(c2)CC(=O)N3C)cc1	8	4.9*	2	0	0	-17
CC(C)(C)N(Cc1ccccc1)C(=O)CN1C(=O)c2ccccc2C1=O	-56	0	6	0	.	.
COc1ccc(-c2cc(C)cc3c2OC(CNC(=O)CC(C)C)C3)nn1 (stereo unspecified)	-1	0	11	0	.	.
COc1cc(C(=O)NCc2cc(-c3ccccc3)on2)cc(OC)c1OC	-2	6.2*	0	0	-1	-17
SMILES	TEAD-YAP block	GPR151 activ	MITF primary	FBW7 activator	GPR151 conf act	GPR119 counter
O=C1CN(c2ccccc2NC(=O)C2(c3cccs3)CCCC2)CCN1	8	5.0*	11	0	0	7
COc1ccc(CN2C[C@@H]3C[C@@H](c4ccc5nonc5c4)N4CCC[C@@]34C2=O)cc1	0	5.4*	17	0	0	4
CCN(CC)c1n[nH]c(-c2cccc(Cl)c2)n1	-30	5.3*	14	0	-1	-8
CC(=O)c1c(C)nnn1-c1nonc1C	8	5.1*	15	1	1	-4
COc1cc(OC)cc(-c2nnc(SCC(=O)c3cccc([N+](=O)[O-])c3)o2)c1	-3	7.2*	11	0	-1	-16
O=C1CC(/C=C/c2ccco2)=Nc2ccccc2N1	-6	-1	-6	0	.	.
COc1ccccc1COCC(O)CNCCc1ccc(C(F)(F)F)cc1 (stereo unspecified)	5	3	12	0	.	.
CN(C(=O)Cc1ccccc1)N(C)C(=O)Cc1ccccc1	-4	5.0*	-3	0	0	9
O=C(O)c1cccc2c1NC(c1ccccc1F)C1CC=CC21 (stereo unspecified)	2	1	34	0	.	.
COc1ccc(Cl)cc1NC(=O)CSc1nc(=O)n2ccccc2n1	3	5.7*	5	0	0	-15
COc1ccccc1-c1c(C)nn2c(NCc3ccccc3)cc(C)nc12	1	-1	11	0	.	.
O=C(CN1CCC2(CC1)NC(=O)N(Cc1ccccc1)C2=O)Nc1cccc(F)c1	9	-1	4	0	.	.
O=C(CSc1nc(-c2ccccc2)cc(C(F)(F)F)n1)N1CCOCC1	-3	1	3	0	.	.
CCOc1cc(/C=N/Nc2nc3c(c(=O)[nH]c(=O)n3C)n2CC(C)C)ccc1O	1	6.6*	4	0	1	5
CCOCCCNC(=O)c1ccc(OC(C)=O)cc1	-2	6.8*	13	0	0	-16
Cc1ccc(CC(=O)NCc2nc(-c3ccccc3)no2)cc1	1	5.7*	0	0	0	-5
CC1CCN(c2nc(N3CCOCC3)nc(N3CCOCC3)n2)CC1	8	8.9*	8	0	0	-2
O=C(c1ccc([N+](=O)[O-])cc1)N1CCC(C(=O)N2CCN(c3ccccc3)CC2)CC1	1	11*	10	0	0	0
CC(C)(C)C1=NN(CC(=O)Nc2nccs2)C(=O)c2cc3ccccc3n2C1	-3	6.1*	-16	0	0	8
CC(=O)Nc1ccc(Nc2ccnc(N3CCc4ccccc4C3)n2)cc1	28	5.1*	7	0	2	28
O=c1[nH]c2cccnc2[nH]c1=O	7	10*	20	0	0	-1
C/C(CCC(=O)OC[C@H]1O[C@H](C#Cc2ccccc2)C=C[C@@H]1Oc1ccc(C)cc1)=N\O[C@H](C)CN1CCCc2nc(C)c(C)cc21	.	7.0*	11	0	0	-5
COc1ccc2[nH]c(C)cc(=O)c2c1	11	1	12	0	.	.

Source: PubChem BioAssay
